This passage reports inhibition results from PubChem BioAssay AID527 (NMMLSC, 2006).

This assay in a line: blockers of AIP-driven agr signalling in S. aureus – RNAIII-GFP reporter, flow cytometry, primary screen (AID 527).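 Note: 0% = AIP-stimulated control and 100% = unstimulated bacteria without AIP.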 As to conditions: S. aureus RN6390 RNAIII-GFP reporter, AIP-induced, flow cytometry 3 h, at 2 µM, stronger effect = higher value. Background: In flow cytometry, cells or beads pass a laser one at a time.
Where [1] appears, read: measured here: inhibition of GFP MFI.

As a reminder, the inhibition is the relative decrease from the control value, in per cent.

Molecules are shown by their SMILES. The campaign covered roughly 24,000 compounds. About 65 (0.3%) were called active.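 Rule for the calls: active = share of bacteria positive for the green fluorescent reporter and its mean brightness both inhibited by 50% or more; inactive = the rest, inconclusive results apart.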 The list comes from a sample in which actives are over-represented; it also holds similar structures and randomly drawn compounds.

For `CC(C)(C)C(=O)CCN1C(=O)C2(OCCO2)c2ccccc21`, the inhibition was -2.2% (inactive). Under setting [1], the inhibition was -21.9%.

As to `COC(=O)c1ccc2c(=O)n(CC3CCCO3)c(=S)[nH]c2c1` (configuration not stated), the inhibition was -2.1% (inactive). Besides, the inhibition under setting [1] is 1.7%.

Consider `CCC(=O)c1ccc(OCC(O)CN2C(=O)NC(C)(C)C2=O)cc1` (configuration not stated), for which the inhibition is -0.8% (inactive). Moreover, the inhibition under setting [1] was determined as -2.7%.

In the case of `Cc1cc(C)c2c(n1)nn1c(N3CCOCC3)cc(C)nc21`, the inhibition is -1.1% (inactive). In addition, the inhibition under setting [1] was 1.4%.

Turning to `Cc1cccn2c(=O)c3cc(C(=O)NCc4ccccn4)n(C)c3nc12`, the inhibition was -3.5% (inactive). Further, the inhibition under setting [1] was -9.7%.

As for `COc1ccc(OC)c(NC(=O)CCN2CCC(C)CC2)c1`, the inhibition is -0.7% (inactive). The inhibition under setting [1] was -21.9%.

As for `COc1ccc(-c2c(C)nn3c(N4CCC(C(=O)N5CCCCC5)CC4)cc(C)nc23)cc1OC`, the inhibition was -3.5% (inactive). Also, under setting [1], the inhibition is -8.8%.

`COc1ccc(C2OC(=O)CC2C(=O)NC(C)C)cc1` (configuration not stated): the inhibition was -1% (inactive). Under setting [1], the inhibition is -15.8%.

As for `COc1ccc(S(=O)(=O)Nc2ccc(S(=O)(=O)N3CCCCC3)cc2)cc1OC`, the inhibition is -3.8% (inactive). The inhibition under setting [1] is -10.7%.

Turning to `NC(=O)C1(N2CCCCC2)CCN(C(=O)c2ccc(C#Cc3ccccc3)o2)CC1`, the inhibition is 14.7% (inactive). Moreover, the inhibition under setting [1] stood at 41.9%.

Regarding `CN1CCN(S(=O)(=O)c2ccc3[nH]cc(C(=O)O)c(=O)c3c2)CC1`, the inhibition was -2.2% (inactive). Besides, the inhibition under setting [1] was -22.7%.

Take `CS(=O)(=O)NCc1ccc(C(=O)NCc2ccccc2)cc1`: the inhibition is -0.2% (inactive). Moreover, the inhibition under setting [1] was -1.2%.

`CCN(CC)CCNC(=O)Cn1cnc2sc(C)c(S(=O)(=O)N3CCOCC3)c2c1=O`: the inhibition was -4.4% (inactive). Further, the inhibition under setting [1] is -7.2%.

With `CCOc1ccc(-c2cn(S(=O)(=O)c3cccc4nsnc34)nc2N)cc1`, the inhibition was 2.7% (inactive). The inhibition under setting [1] is 26.8%.

In the case of `COc1ccccc1C(=O)N1CCN=C1SCc1cccnc1`, the inhibition is -1.3% (inactive). Under setting [1], the inhibition was -5.4%.

As for `COc1ccccc1N1CCN(c2nc3ccccc3n3nnnc23)CC1`, the inhibition was -2.2% (inactive). Moreover, the inhibition under setting [1] is -4.7%.

For the compound `CC1CC(C)CN(CC(=O)Nc2ccc(S(N)(=O)=O)cc2)C1` (configuration not stated), the inhibition was -0.3% (inactive). In addition, the inhibition under setting [1] came to -0.4%.

On to `COc1ccc(C2/C(=C(/O)c3ccc(OC(C)C)cc3)C(=O)C(=O)N2CCCN2CCOCC2)cc1` (configuration not stated), for which the inhibition is 7.5% (inactive). Moreover, the inhibition under setting [1] was found to be 17.8%.

As to `Cc1cc(NC(=O)CSc2nnc(-c3ccc(Cl)s3)o2)no1`, the inhibition was -5.9% (inactive). In addition, the inhibition under setting [1] is -26.8%.

Turning to `CCN(CC)C(=O)CCC(=O)Nc1ccc(C(=O)OC)cc1`, the inhibition is 0.7% (inactive). Also, under setting [1], the inhibition was 0%.

As for `COC(=O)Cn1c(=NC(=O)CSCC(=O)Nc2cc(C)on2)sc2ccccc21`, the inhibition is 0.4% (inactive). Besides, the inhibition under setting [1] was 4.6%.

As for `COc1cccc(OC)c1OCCN1CCN(C(=O)c2ccco2)CC1`, the inhibition is -1% (inactive). Further, under setting [1], the inhibition was 4.2%.

For `CC(C)N1C(=O)C2C(C(=O)NC3CCCCC3)C3C=CC2(O3)C1C(=O)NC1CCCC1` (configuration not stated), the inhibition is -2.6% (inactive). The inhibition under setting [1] is -16.1%.

With `CC1CN(C(=O)c2ccc3c(c2)OCO3)OC(c2ccccc2)O1` (configuration not stated), the inhibition was 6% (inactive). Also, under setting [1], the inhibition was 10.1%.

For `CCOC(=O)CSC1=C(C#N)C(c2sccc2C)CC(=O)N1` (configuration not stated), the inhibition was -0.9% (inactive). Besides, the inhibition under setting [1] is -28.9%.

Consider `O=C(O)c1cccc2c1C(=O)N(C1CCCCC1)C2`, for which the inhibition is 0% (inactive). Moreover, the inhibition under setting [1] was 21.1%.

Turning to `O=C(CC(NCCN1CCOCC1)C(=O)O)Nc1cccc(Cl)c1` (configuration not stated), the inhibition was -0.4% (inactive). Also, the inhibition under setting [1] was 7.8%.

In the case of `Cc1cccc(CC(=O)Nc2c3c(nn2-c2cccc(Cl)c2)CS(=O)C3)c1` (configuration not stated), the inhibition is 1.2% (inactive). Besides, the inhibition under setting [1] was 3.3%.

Turning to `COc1cccc(N2CCN(C(=O)C3CCCN(S(=O)(=O)c4cnc[nH]4)C3)CC2)c1` (configuration not stated), the inhibition is -1.3% (inactive). Further, under setting [1], the inhibition is -0.6%.

Regarding `O=C(Cn1nc(Cc2cccnc2)c2ccccc2c1=O)NCC1COc2ccccc2O1` (configuration not stated), the inhibition is 5.9% (inactive). Under setting [1], the inhibition amounted to 12.1%.

Take `COc1cc(C2C(C#N)=C(N)Oc3n[nH]c(-c4ccccn4)c32)cc(OC)c1OC` (configuration not stated): the inhibition was -3.4% (inactive). Further, the inhibition under setting [1] is 8.1%.

Take `Cc1ccc(C)c(N2CCN(C(=O)CCCCn3c(=O)[nH]c4ccccc4c3=O)CC2)c1`: the inhibition was 71.2% (active). In addition, the inhibition under setting [1] was determined as 71.1%.

`COc1c(F)c(F)c(C(=O)O)c(Nc2ccccc2C)c1F`: the inhibition is -1.7% (inactive). Further, under setting [1], the inhibition is -14%.

Consider `COc1ccc(C(=O)Nc2cccnc2)cc1C(=O)Nc1cccnc1`, for which the inhibition is 2.2% (inactive). The inhibition under setting [1] was 2.6%.

On to `CN(C(=O)C1CCOC1)c1nnc(-c2cccnc2)s1` (configuration not stated), for which the inhibition is -2.1% (inactive). Further, the inhibition under setting [1] was 1.3%.

As to `O=C(Nc1ccncc1)c1cc2ccccc2o1`, the inhibition was 0% (inactive). The inhibition under setting [1] is 2.6%.

As for `COc1cc2[nH]c(=S)n(CCN3CCCCC3C)c(=O)c2cc1OC` (configuration not stated), the inhibition is 2.3% (inactive). Under setting [1], the inhibition was determined as 17.7%.

Consider `CC(C)OCCCNC(=O)CNC(=O)c1cccs1`, for which the inhibition was -1.5% (inactive). Under setting [1], the inhibition was -15.3%.

Regarding `CSC1=NCCN1C(=O)c1ccc(S(=O)(=O)N2CCOCC2)cc1`, the inhibition was -5.9% (inactive). Moreover, the inhibition under setting [1] is -16.9%.

On to `O=C(C(Cc1ccccc1)n1cccc1)N1CCN(C2CCCCC2)CC1` (configuration not stated), for which the inhibition was -0.8% (inactive). Also, the inhibition under setting [1] amounted to -1.7%.

In the case of `CCOc1cc(C(=O)Nc2ncccn2)cc(OCC)c1OCC`, the inhibition is -0.2% (inactive). The inhibition under setting [1] is 0.7%.
